High-throughput results from PubChem BioAssay.
S1P3 antagonist: S1P3 (human) receptor antagonism; CHO S1P3 NFAT-BLA reporter, FRET fluorescence, antagonist mode; hit rate 0.27% among 170,000; inhibition, % at 4.98 µM; Q99500;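 active means inhibition above the plate cutoff, the mean inhibition of test wells on that plate plus 3 SD, cut at about 28% in these data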;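 further: cells challenged with S1P at its EC80 of 0.8 µM; blue over green emission ratio from cleaved BLA substrate after 4 h stimulation; 0% = S1P-stimulated wells and 100% = unstimulated DMSO-only wells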
RAM inhibit: inhibitors of the yeast RAM network | S. cerevisiae dse1pr::URA3 reporter, 5-FOA growth OD615, 2 d; analog-sensitive cbk1-as2 kinase mutant strain | inhibition, % at 50 µM | hit rate 1.8% among 190,000;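 active means inhibition above a set limit, 3 SD over mean compound inhibition, cut at about 8.4% in these data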;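 further: 0% = DMSO-only wells with no growth and 100% = 10 µM 1-NA-PP1 full growth; inhibition rescues growth on 5-FOA so higher OD means more RAM inhibition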
Cl transport mod: modulates chloride dependent transport by human KCC2. hit rate 2.2% among 190,000. AID 1456. KCC2 cells, thallium flux FluoZin-2 fluorescence. B-score of Tl+ flux slope (higher = more flux/activation; lower = inhibition) at 10 µM;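 active means thallium flux slope and its plate-corrected score both differing from the plate sample mean at a set confidence after two filtering rounds, in either direction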;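 further: slope of fluorescence scaled to starting intensity during 10 to 20 s after thallium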
Target sequence (Q9H2X9 whole entry, looked up): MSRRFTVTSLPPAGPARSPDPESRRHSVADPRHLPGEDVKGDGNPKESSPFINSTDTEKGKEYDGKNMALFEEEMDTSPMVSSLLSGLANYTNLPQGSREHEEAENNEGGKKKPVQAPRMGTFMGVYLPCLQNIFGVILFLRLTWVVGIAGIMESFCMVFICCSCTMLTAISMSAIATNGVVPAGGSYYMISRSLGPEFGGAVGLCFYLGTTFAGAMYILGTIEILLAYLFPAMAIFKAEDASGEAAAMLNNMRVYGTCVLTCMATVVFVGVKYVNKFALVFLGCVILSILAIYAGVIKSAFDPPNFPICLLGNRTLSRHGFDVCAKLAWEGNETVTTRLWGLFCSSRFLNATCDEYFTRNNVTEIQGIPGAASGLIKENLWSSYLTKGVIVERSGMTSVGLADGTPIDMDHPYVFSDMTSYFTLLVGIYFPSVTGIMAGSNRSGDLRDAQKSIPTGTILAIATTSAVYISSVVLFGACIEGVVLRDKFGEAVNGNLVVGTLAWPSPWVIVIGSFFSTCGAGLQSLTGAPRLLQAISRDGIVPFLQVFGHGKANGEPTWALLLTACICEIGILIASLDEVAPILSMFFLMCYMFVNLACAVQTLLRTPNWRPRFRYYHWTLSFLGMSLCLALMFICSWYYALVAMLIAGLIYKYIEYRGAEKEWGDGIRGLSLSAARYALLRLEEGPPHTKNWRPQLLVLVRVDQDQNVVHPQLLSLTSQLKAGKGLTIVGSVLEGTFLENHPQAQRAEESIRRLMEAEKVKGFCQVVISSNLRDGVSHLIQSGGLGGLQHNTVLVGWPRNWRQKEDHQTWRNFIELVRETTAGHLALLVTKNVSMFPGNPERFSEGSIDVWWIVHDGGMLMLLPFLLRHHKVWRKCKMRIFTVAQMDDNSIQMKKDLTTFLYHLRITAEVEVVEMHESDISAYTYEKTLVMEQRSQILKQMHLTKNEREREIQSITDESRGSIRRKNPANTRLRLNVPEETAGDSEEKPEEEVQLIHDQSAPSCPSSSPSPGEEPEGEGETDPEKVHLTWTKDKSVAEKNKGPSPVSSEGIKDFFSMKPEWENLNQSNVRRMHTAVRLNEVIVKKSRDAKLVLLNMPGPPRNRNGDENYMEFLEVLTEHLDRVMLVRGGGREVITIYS
ROMK primary: modulates human ROMK potassium channel activity; P48048; Tet-inducible ROMK, thallium flux fluorescence; actives lie on both sides; B-score at 10 µM; hit rate 2% among 130,000; AID 1918;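 active means signal ratio slope over the read window, or its plate-corrected B-score, at least 3 SD from the plate mean, either direction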;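 further: B-score of the F/F0 ratio slope over 7 to 12 s after thallium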
S1P4 antagonist: antagonists of human S1P4 receptor; hit rate 0.26% among 220,000; inhibition, % at 4.98 µM; S1P4-expressing cells, antagonist mode, reporter read-out; O95977; in the data active means inhibition above about 29%;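 further: 0% = wells stimulated with agonist and 100% = vehicle wells without agonist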
S1P4 ag: human S1P4 receptor agonism | O95977 | S1P4-expressing cell line, agonist reporter assay | activation, % at 4.98 µM | hit rate 0.35% among 220,000; in the data active means activation above about 11%;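 further: 0% = DMSO vehicle and 100% = reference agonist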
ROMK hit retest: confirmation of human ROMK potassium channel modulators. shares compounds with ROMK primary. ROMK thallium flux, fluorescence ratio; hits give low values. normalized thallium flux (F/F0 slope) at 10 µM. hit rate 54% among 3,000. AID 1917;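 active means Flux at 10 µM at least 3 SD below or above vehicle control mean in one or both replicates; inconclusive means no clear call, values can overlap the other calls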
Numbers without * were called inactive; ? = inconclusive; nt = no result shown. Hits are enriched below; roughly 5.1% of the tested compounds scored in any of these assays.

SMILES	S1P3 antagonist	RAM inhibit	Cl transport mod	ROMK primary	S1P4 antagonist	S1P4 ag	ROMK hit retest
Cc1cc2nnc(SCC(=O)OC(C)C)n2c2ccccc12	nt	-1	-1.7	nt	-13	0	nt
CCCCCCCCCCCCOC(=O)C[N+](C)(C)C	-7	nt	2.1	-3.8*	0	1	0.048*
CCn1c(=O)c(C(=O)Nc2ccsc2C(=O)OC)c(O)c2ccccc21	0	2	0.11	nt	-8	-1	nt
CC1(C)CC(Nc2ccc(C(F)(F)F)cc2[N+](=O)[O-])CC(C)(C)N1	-1	0	-1.3	-2.6*	-17	-2	0.055*
COc1ccccc1-c1nnc2sc(COc3ccc(Cl)cc3Cl)nn12	0	3	0.99	0.11	-1	0	nt
CC1C(=NO)C(C)C(c2ccc(N(C)C)cc2)NC1c1ccc(N(C)C)cc1 (stereo not given)	15	0	0.5	-4.4*	6	0	0.067*
O=C(COC(=O)CCc1nc2ccccc2s1)NCc1ccco1	-27	2	-1.1	-0.59	7	0	nt
O=C(Cn1cnc2c(nnn2-c2ccccc2)c1=O)NCc1ccco1	-32	1	-1.3	nt	4	0	nt
Cc1ccnn1CCC(=O)N1CCCC(CCC(=O)N2CCN(c3ccccn3)CC2)C1 (stereo not given)	-15	0	0.36	-0.31	2	-1	nt
CN(C)S(=O)(=O)c1cccc(NC(=O)c2ccc(N3CCOCC3)c([N+](=O)[O-])c2)c1	11	3	0.15	0.5	-2	0	nt
O=C(c1cc([N+](=O)[O-])cc([N+](=O)[O-])c1)N1CCOCC1	-19	1	-0.87	nt	-5	0	nt
COc1ccc(OCc2n[nH]c(=S)o2)cc1	nt	1	-3.1	0.47	-6	2	nt
COc1ccc(NC(=S)N(CCCN2CCC(C)CC2)Cc2cccs2)cc1Cl	-20	-1	0.31	-5.2*	9	-3	0.055*
CC(C)NC(=O)c1c2c(nc3ccccc13)CCCC2	nt	1	0.33	0.07	-22	0	nt
CC(=O)c1ccc(NC2OC(CO)C(O)C(O)C2O)cc1 (stereo not given)	-24	-1	-0.1	1.3	5	2	nt
CCCCCCCC[n+]1cccc2c3ccccc3ccc21	2	1	-0.93	nt	-16	1	0.052*
Cc1c(NC(=O)/C(C#N)=C/c2ccccc2)c(=O)n(-c2ccccc2)n1C	18	1	-0.14	-2.9*	-5	-1	0.051*
Cc1cccc(C)c1-n1c(C)cc(/C=N/NC(N)=S)c1C	nt	2	-0.42	2.8*	7	-3	0.081
CCc1cc(OCCCCNCc2ccccc2)ccc1Cl	4	0	0.24	-3.6*	3	0	0.054*
CCN1/C(=C/c2ccc3cc(C)cc(C)c3[n+]2CC)Sc2cc(C)ccc21	20	-1	-0.66	-5.2*	-7	-2	0.045*
CC1(C)N=C(N)NC(Nc2ccccc2Cl)=N1	-12	1	0.012	1.2	-4	1	nt
CCOc1c(Cl)cc(C(=O)Nc2ccccc2C(=O)O)cc1Cl	nt	1	-1.9	-3.6*	-14	1	0.054*
Cc1cccc(/C=C(\C(=O)C(=O)O)c2ccc3ccccc3n2)c1	-6	3	0.77	-1.2	8	2	nt
COCCNC(=S)NNC(=O)c1ccc(-n2cnnn2)cc1	-26	3	-0.6	0.9	-14	0	nt
Nc1nc(SCC(=O)NCc2ccccc2Cl)[nH]c(=O)c1NC(=O)c1ccccc1F	-4	3	-0.79	0.015	-13	2	nt
SMILES	S1P3 antagonist	RAM inhibit	Cl transport mod	ROMK primary	S1P4 antagonist	S1P4 ag	ROMK hit retest
CCc1nnc(NC(=O)C(CC)CC)s1	0	nt	0.73	nt	2	0	nt
C=CCNC(=O)c1ccccc1NC(=O)c1ccccc1SC	2	0	-0.39	0.74	-12	1	nt
Cc1c([N+](=O)[O-])cc(S(=O)(=O)Nc2ccncc2)cc1[N+](=O)[O-]	-8	-1	1.9	-4.2*	-6	-1	0.079
Cc1ccc(-n2c(C)cc(/C=c3/sc4nc5ccccc5n4c3=O)c2C)cc1	nt	1	0.45	0.73	4	0	nt
CSc1nsc(SC)c1C(=O)N1CCN(S(=O)(=O)c2ccc(C)cc2)C1C(C)C (stereo not given)	nt	5	-0.23	-3.5*	-18	4	0.064*
Cc1nc(CC(C)C)cc(C(=O)N2CCCC(CNS(=O)(=O)c3cccs3)C2)n1 (stereo not given)	-15	0	0.54	0.34	-16	1	nt
C/C(=N/NC(=O)CNC(=O)c1ccccn1)c1ccccc1	-20	1	0.37	1.4	-27	2	nt
O=C(NC1CCCCC1)C(c1cccnc1)N(C(=O)CCl)c1cccc(Cl)c1 (stereo not given)	0	-1	-0.15	-3.3*	-10	2	0.051*
O=C1CN=C(Nc2ccccc2Cl)N1Cc1ccc2c(c1)OCO2	nt	2	0.026	nt	-3	1	nt
Cc1ccc(NC(=S)NNC(=S)Nc2ccc(C)cc2C)cc1	11	4	0.74	5.3*	-6	-1	0.087
O=C(O)c1cccc(Nc2cc(Cl)c3nonc3c2[N+](=O)[O-])c1	-10	1	0.42	0.68	-8	3	nt
Cc1ccccc1-c1ncc(CN2CCC(CO)(CCCc3ccccc3)CC2)cn1	0	1	-1.3	-0.87	14	0	nt
O=C(/C(=C/c1cccnc1)n1ccnc1)c1ccc(Cl)cc1Cl	3	nt	0.56	-5.6*	3	-1	0.03*
O=C1CCC(=O)N1CCSC(=S)N1CCSCC1	3	nt	0.071	nt	-4	1	nt
O=C(CSc1nnc(Cc2ccsc2)o1)c1ccccc1	1	nt	-4.3	-0.73	7	-2	nt
C#CCCOC(=O)Nc1ccccc1	-11	nt	-0.88	nt	-2	0	nt
CC(=O)c1ccc(N2CCN(C(=O)COc3ccc(F)cc3)CC2)c(F)c1	-18	0	-0.94	-2.8*	-15	1	0.061*
Fc1cccc(-c2cc3nc4c(c(N5CCOCC5)n3n2)CCCC4)c1	43	-1	-3.1	nt	-20	0	nt
CC(C)C1CC(CCNCc2ccc(N(C)C)cc2)(c2ccccc2)CCO1 (stereo not given)	-9	0	0.76	nt	-2	2	0.048*
CCn1c(SCC(=O)Nc2cc(C)on2)nnc1-c1ccc(OC)cc1	-5	1	0.12	0.39	-21	-1	nt
CCCOc1ccc(C(=O)CCC(=O)OCC(=O)N2CC(=O)Nc3ccccc32)cc1	nt	3	0.061	-0.12	8	1	nt
